HT1080 IDH1KD tx: toxicity to HT-1080 IDH1 knockdown cells (counter line) | HT-1080 IDH1 knockdown viability, ATP luminescence, 48 h | Potency, µM (titrated, usually from 46.1 µM), inactives show at the top dose activity, negative = toxicity, most hits filed as cytotoxic | 360,000 tested, 2% active | AID 686971;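 note: 0% = DMSO wells and -100% = cell-free medium wells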
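CellTiter-Glo luminescence after 48 h compound exposure at 37 degrees C of IDH1-knockdown HT-1080 cells in 5% FBS RPMI. %Activity scaled between DMSO wells and cell-free media wells, with curves fitted and assigned curve classes.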
KB-V1 MDR tox: KB-V1 MDR subline cytotoxicity | KB-V1 MDR cells viability, CellTiter-Glo, 72 h | Potency, µM (series often up to 46.1 µM), most hits filed as cytotoxic | 400,000 tested, 3.4% active; note: % is set by controls: 0 for no effect and ±100 for the full control effect; nearly all actives have a fitted effect of over 60% in size
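Cells of the MDR subline KB-V1 are plated, dosed with compound at multiple concentrations, and incubated 72 h at 37 degrees C; CellTiter-Glo is then added and luminescence read after 10 min.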
KB-3-1 cytotox: kills parental KB-3-1 adenocarcinoma cells; KB-3-1 viability, CellTiter-Glo ATP luminescence, 72 h; Potency, µM (top dose mostly 46.1 µM), most hits filed as cytotoxic; 400,000 tested, 1.4% active; AID 1347075; note: % is set by controls: 0 for no effect and ±100 for the full control effect; nearly all actives have a fitted effect of over 60% in size
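Cytotoxicity measured as CellTiter-Glo luminescence after 72 h at 37 C. Compound titrations were pinned onto drug-naive KB-3-1 parental adenocarcinoma cells grown in DMEM with 10% FBS, and normalized data fitted to concentration-response curves.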
HT1080-NT tox: kills 2HG-producing HT-1080-NT fibrosarcoma cells; HT-1080-NT fibrosarcoma viability, CellTiter-Glo ATP luminescence, 48 h; Potency, µM (doses to about 46.1 µM), for the others: top-dose activity, negative = less viability, actives largely listed as cytotoxic; 360,000 tested, 1.6% active;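 note: NT is the 2HG producing partner of a matched IDH1 knockdown line; 0% = DMSO-treated cells and -100% = media-only wells without cells; nearly all actives have a fitted effect of over 55% in size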
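HT-1080-NT fibrosarcoma cells (2HG-overproducing), 750 cells/well in RPMI with 5% FBS, dosed after 2 h and incubated 48 h at 37C. CellTiter-Glo luminescence normalized to DMSO and no-cell wells; concentration-response curves fitted and classed.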
ATXN viability: reduces viability in counter-screen for ATXN expression inhibitors; Potency, µM (doses to about 56.7 µM), actives largely listed as cytotoxic; 400,000 tested, 0.49% active; S2 cells (HEK-293 line with an ATXN2-luciferase reporter) viability, CellTiter-Fluor protease fluorescence, 24 h; note: nearly all actives have a fitted effect of over 40% in size
ATXN2 expr inh: ATXN2 expression inhibition | HEK-293 ATXN2-luciferase reporter, luminescence, 24 h | Potency, µM (doses to about 57 µM), for inactives: at the highest dose activity change, negative = inhibition, most hits filed as inhibitors | 360,000 tested, 0.72% active | AID 1745845; note: % is set by controls: 0 for no effect and ±100 for the full control effect; nearly all actives have a fitted effect of over 55% in size
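qHTS (up to 57 uM final) was run with 24 h compound exposure of reporter cells at 37 °C. Each well was multiplexed: SteadyGlo luminescence measured ATXN2-luciferase expression after a fluorogenic Gly-Phe-AFC viability readout (25 uM final).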
* marks the source's active call; other numbers are inactive results; i = inactive; ? = inconclusive; . = no result shown. In the library only some 6.2% were active in any assay of this set; here they are far more common. Calls come from the whole dose curve; as a rule, active = well fitted curve in the direction sought with a large enough effect; inconclusive = small, poorly fitted or top-dose-only effect, or another doubt; inactive = no such curve, though single readings can be large; an effect the other way counts as inactive or inconclusive. Potency is the fitted concentration of half-maximal effect.

SMILES	HT1080 IDH1KD tx	KB-V1 MDR tox	KB-3-1 cytotox	HT1080-NT tox	ATXN viability	ATXN2 expr inh
Cc1ccccc1COC(=O)c1cc([N+](=O)[O-])ccc1N1CCOCC1	?	i	?	?	i	-34.3%
CC(=O)Nc1c(Cl)cc2c(c1Cl)Cc1ccccc1-2	4.7%	i	i	9.7%	i	29.2%
COC(=O)C(CCSC)NC(=O)c1c(C)oc2ncn(CC(C)C)c(=O)c12 (stereo not given)	.	i	i	.	i	-2.8%
O=C1C(Nc2ccc(O)cc2)=C/C(=N/S(=O)(=O)c2cccs2)c2ccccc21	1.46µM*	13µM*	3.26µM*	2.31µM*	8.91µM*	3.98µM*
CCOc1cc(C(=S)N2CCOCC2)ccc1OS(=O)(=O)c1ccccc1	-4.0%	2.31µM*	i	0.4%	?	-11.5%
CCCCN(C)Cc1c(C(=O)N2CCc3ccccc3C2)nc2ccc(Cl)cn12	0.6%	?	i	-2.5%	i	-9.2%
Cc1ccc(OCC(=O)Nc2ccc3c(c2)nc(CCN2CCN(c4ccccn4)CC2)n3C)cc1	20.6µM*	i	i	20.6µM*	?	.
O=C(C1CCCCC1)N1C[C@@H](O)[C@H](n2cc(-c3ccc(F)cc3)nn2)C[C@@H]1c1ccccc1	?	i	18.4µM*	?	?	-11.1%
COC(=O)c1cc(NC(=O)/C=C/c2ccc3c(c2)OCO3)cc(C(=O)OC)c1	?	i	i	?	?	?
CS(=O)(=O)c1ccc(Nc2nc(C(N)Cc3ccc(C(F)(F)F)cc3)cs2)cc1 (stereo not given)	?	?	?	18.4µM*	i	?
COc1ccc(CCNS(=O)(=O)c2ccc(OC)c(OC)c2)cc1OC	-3.9%	i	i	1.4%	i	4.1%
CCOC(=O)c1ccc(O)cc1	.	.	.	.	i	16.8%
Cc1c(C(=O)NCCC#N)sc(=O)n1Cc1ccc(F)cc1	23.9%	i	i	7.3%	i	6.3%
COc1cc(CNCCCN2CCOCC2)ccc1OCC(=O)Nc1cccc(C(F)(F)F)c1	?	i	i	?	i	-25.2%
Oc1ccc(Nc2nc3ccccc3n3cnnc23)cc1	.	i	i	.	i	3.8%
CCOCCCn1c(SCC(=O)NCc2ccc3c(c2)OCO3)nc2ccccc2c1=O	0.7%	14.6µM*	i	1.5%	?	-17.6%
COc1cccc(-c2cc(NC=O)c3ncc(-c4cccc(C(=O)NCCN(C)C)c4)n3c2)c1	20.6µM*	i	i	23.1µM*	i	-5.8%
Cc1ccccc1OCC(=O)NCC(c1cccs1)N1CCOCC1 (stereo not given)	-10.0%	16.4µM*	?	-7.1%	i	-11.4%
CCN1CCCC1CNC(=O)c1ccc(Sc2ccc(F)cc2)c([N+](=O)[O-])c1 (stereo not given)	?	?	?	?	i	-12.4%
C(=NN=C1c2ccccc2-c2ccccc21)c1c[nH]c2ccccc12	?	23.1µM*	?	-9.9%	18.9µM*	0.0%
Cc1ccc(C(=O)Nc2ccc3c(c2)OCO3)cc1	-29.1%	?	i	?	i	-11.0%
CC(=O)C1=C(C)NC(SCc2cccc([N+](=O)[O-])c2)=C(C#N)C1c1ccco1 (stereo not given)	-9.0%	10.3µM*	i	0.4%	i	0.5%
C=CCn1c(SCC(=O)c2[nH]c(C)c(C(=O)OC)c2C)nc2scc(-c3ccc(OC)c(OC)c3)c2c1=O	6.8%	6.51µM*	4.11µM*	1.0%	?	?
COc1ccc(OC)c(NC(=O)Nc2cccc3ccccc23)c1	9.3%	7.31µM*	i	1.7%	i	-8.4%
COc1cc(-c2ccc3ncnc(NCCc4cnc[nH]4)c3c2)cc(OC)c1OC	.	i	i	.	.	.
SMILES	HT1080 IDH1KD tx	KB-V1 MDR tox	KB-3-1 cytotox	HT1080-NT tox	ATXN viability	ATXN2 expr inh
Cn1nccc1C(=O)N/N=C/c1c(O)ccc2ccccc12	?	?	7.31µM*	?	i	?
CCC(C(=O)OCC(=O)N1CCN(S(=O)(=O)c2ccc(C)cc2C)CC1)c1ccccc1 (stereo not given)	10.2%	14.6µM*	i	1.5%	?	3.6%
C=C1CC2(CC(c3ccccc3)OC(c3ccccc3)C2)OC1=O (stereo not given)	16.4µM*	?	?	?	.	?
Cc1cccc(Nc2ncc(NC(=O)c3cccc(F)c3)c(Nc3cccc(C)c3)n2)c1	.	i	i	.	i	5.8%
O=C(NC1CCCCCC1)C1c2ccccc2C(=O)N1Cc1ccco1 (stereo not given)	9.4%	20.6µM*	i	5.7%	i	-8.0%
COc1cccc(N2C(=O)C(CC(=O)Nc3ccc(F)cc3)N(CCC3=CCCCC3)C2=O)c1 (stereo not given)	.	?	i	.	?	?
O=C(N/N=C/c1cccs1)c1cccc2cc[nH]c12	15.8µM*	20.6µM*	i	?	i	51.9%
O=C(c1ccc(Cn2c(=S)[nH]c3ccc(Br)cc3c2=O)cc1)N1CCN(C2CCCCC2)CC1	4.8%	18.4µM*	?	0.2%	i	-19.6%
COc1cc(/C=C/C(=O)c2ccc(Cl)s2)cc(OC)c1O	11.2µM*	?	i	?	?	?
O=C(O)Cn1cc(/C=C/[N+](=O)[O-])c2ccccc21	1.2%	?	i	-1.0%	?	-27.2%
COc1ccc(-c2csc3nc(C)nc(N4CCC(C)CC4)c23)cc1OC	?	?	?	18.4µM*	i	74.0%
CC(C)CNC(=O)COC(=O)c1c2c(nc3ccccc13)/C(=C\c1cccs1)CC2	?	?	i	-5.2%	.	20.6%
CC(=O)Nc1ccc(NC2=CC(=O)c3ccccc3C2=O)cc1	?	i	i	?	i	17.1%
CCOC(=O)c1c(NC(=O)c2ccc(N3C(=O)C4C5C=CC(C5)C4C3=O)cc2)sc2c1CCCC2 (stereo not given)	11.1%	16.4µM*	i	5.4%	i	-1.2%
CC(=O)c1c(C)nn(CC(O)COc2ccc3ccccc3c2)c1C (stereo not given)	-10.8%	7.31µM*	i	0.3%	i	-21.7%
COCCN(CC(=O)Nc1ccccc1C(F)(F)F)C(=O)/C=C/c1cc(Cl)c2c(c1)OCCO2	-34.4%	3.66µM*	i	-1.4%	i	-14.4%
Cc1ccc(-n2[nH]c(C)c(C=Nc3ccc(C)cn3)c2=O)cc1	0.0%	?	?	7.94µM*	i	3.2%

Screening data from PubChem.
